Assay results taken from ChEMBL document CHEMBL3988442, “University of Dundee, Small-Polar-MMV Screening Library” (2021).
Screen size: about 48,000 compounds; about 13,000 (27%) showed an effect of 50% or more. This is one part of the list.

What follows are compounds tested on Wolbachia pipientis (assay: Anti-Wolbachia Cell-Based Screen). Conditions: 5 µM.
Type: functional
Design: scale not given: in the data most compounds retested in dose-response had high values
In the case of Cn1ncc(NC(=O)Cn2cc(-c3ccc(F)cn3)cn2)n1, the “Percent Effect” value is reported as 2.479%. CN(Cc1ccco1)C[C@H]1OC[C@@H]2CCN(Cc3cccnc3)C[C@@H]21.O=C(O)C(F)(F)F.O=C(O)C(F)(F)F.O=C(O)C(F)(F)F was tested, and the “Percent Effect” value was 7.341%. Cc1cc(CC(C)NC(=O)Cc2cc(F)ccc2C)[nH]n1 (stereo not drawn) was tested, and the “Percent Effect” value was -12.96%. In the case of CCc1cnc(N)nc1N(C)CCc1cnn(C)c1, the “Percent Effect” value is reported as 112.4%. For O=c1n(Cc2ccc(C(F)(F)F)cc2)nc2ncccn12, the “Percent Effect” value was 133.4%. In the case of CC(C)CN1CCN(S(=O)(=O)c2cn(C)cn2)[C@H]2CS(=O)(=O)C[C@H]21, the “Percent Effect” value is reported as -0.9827%. Cc1n[nH]c(C2CN(C(=O)c3coc(Br)c3)CCO2)n1 (stereo not drawn) was tested, and the “Percent Effect” value was -34.21%. O=C(CSc1ccc(F)c(F)c1)NS(=O)(=O)c1ccc2c(c1)OCCO2 was tested, and the “Percent Effect” value was -0.1688%. With COCCN(Cc1ccco1)Cc1nc(-c2ccccc2C)no1 the “Percent Effect” value was -8.039%. Cc1cncc(C(=O)N2CCOc3nc(C)ccc32)c1 was tested, and the “Percent Effect” value was 1.683%. In the case of CC(C)N1CCN(C)CC(Cc2cc(N(C)C)ncn2)C1 (stereo not drawn), the “Percent Effect” value is reported as 93.36%. CN(C)CCN(Cc1ccc(Cl)cc1)C(=O)c1cnccn1 was tested, and the “Percent Effect” value was -5.634%. For Cc1cnn(CCNCC(O)COc2ccc(Cl)cc2)c1 (stereo not drawn), the “Percent Effect” value was -10.6%. In the case of CNC(=O)COC(=O)c1cccc(-n2ccc(C(F)(F)F)n2)c1, the “Percent Effect” value is reported as -11.26%. O=S(=O)(CCO)Cc1ccc(OC(F)F)cc1 was tested, and the “Percent Effect” value was -13.52%. For Cc1cc(N2CCCN(C(=O)Cc3csc(C)n3)CC2)ccn1, the “Percent Effect” value was -22.63%. With COc1ccccc1CN1C(=O)O[C@@H]2CN(c3ccccn3)C[C@@H]21 the “Percent Effect” value was 2.644%. In the case of CC(C)c1cc(NC(=O)CN2CCCC2Cn2cccn2)on1 (stereo not drawn), the “Percent Effect” value is reported as -0.3726%. In the case of Cc1ccc(CN2CCS(=O)(=O)C(C)(C)C2)cc1C, the “Percent Effect” value is reported as 113.6%. With CCCC(NC(=O)c1ccccn1)c1nnc2ccccn12 (stereo not drawn) the “Percent Effect” value was 4.889%. O=C1CCCN1Cc1ncn2c1CN(S(=O)(=O)c1cccs1)CCC2 was tested, and the “Percent Effect” value was -2.152%. CCOc1cc(CNCc2nc(C)cc(=O)[nH]2)c(Cl)cc1OC(C)C was tested, and the “Percent Effect” value was -17.65%. For CCS(=O)(=O)N1CCOC2(CCCN(c3ccccn3)C2)C1.O=C(O)C(F)(F)F (stereo not drawn), the “Percent Effect” value was -10.79%. In the case of c1cc(CN2CCc3c(CN4CCCC4)n[nH]c3C2)ccn1, the “Percent Effect” value is reported as -1.373%. For CCS(=O)(=O)CC(=O)NC1(c2ccc(Cl)c(Cl)c2)CC1, the “Percent Effect” value was -4.937%. CN(CC(=O)N1CC(C)(C)[C@@](C)(O)C1)Cc1ccncc1 was tested, and the “Percent Effect” value was -6.458%. Cc1cnc(C(=O)N(C)Cc2nc(-c3ccccn3)no2)cn1 was tested, and the “Percent Effect” value was -1.871%. With Cn1nc(C2CCNC2)c2c(C(=O)NC3CC3)cc(C3CC3)nc21 (stereo not drawn) the “Percent Effect” value was 110%. In the case of CN1CCN(C[C@H]2OC[C@@H]3CCN(Cc4ccsc4)C[C@@H]32)CC1, the “Percent Effect” value is reported as 98.94%. Cc1nc(CN2CCCN(C(=O)c3ccccn3)CC2)oc1C was tested, and the “Percent Effect” value was 3.458%. For COc1ccc(OCC2CCCN(c3nc(CO)cs3)C2)cc1 (stereo not drawn), the “Percent Effect” value was 99.62%. For CN(C)C(=O)[C@H]1CCS(=O)(=O)[C@@H]2CN(c3ncc(F)cn3)C[C@H]12, the “Percent Effect” value was 102%. For Cc1ccc2c(n1)N(CC1CC1)CCN(C(=O)NC1CC1)C2.O=C(O)C(F)(F)F, the “Percent Effect” value was -6.473%. For CC1CCCN(CCCNC(=O)c2cn(C)nc2-c2cccnc2)C1 (stereo not drawn), the “Percent Effect” value was -7.015%. With c1cnc(NCc2n[nH]c3c2CCN(Cc2ccncc2)C3)nc1 the “Percent Effect” value was -7.099%. In the case of CNC(=O)C1(N2CCC[C@H]2C(=O)NC2CCCCC2)CCOCC1.Cl, the “Percent Effect” value is reported as -2.575%. With CCn1nc(C)cc1S(=O)(=O)N1CCC2(CC(=O)NC2=O)C1 (stereo not drawn) the “Percent Effect” value was -2.488%. For O=C(Nc1ccccc1)N1CCn2c(nnc2C2CCCN2)C1 (stereo not drawn), the “Percent Effect” value was 106.2%. With Cc1ccc(CNC2CCc3[nH]c(=O)ccc3C2)cc1C.O=C(O)C(F)(F)F (stereo not drawn) the “Percent Effect” value was 104.8%. With C[C@@H]1CN(CCC(=O)N(C)Cc2ccccc2)C[C@@]1(O)C1CCC1 the “Percent Effect” value was -9.793%. In the case of CN(C)S(=O)(=O)N1CCN(C(=O)c2ccc3ccn(C)c3c2)CC1, the “Percent Effect” value is reported as 5.412%. CC1(C)CC(=O)N(CC(=O)Nc2ccon2)c2ccccc21 was tested, and the “Percent Effect” value was 100.4%. Cc1cc(C)c(CNC(=O)NCCOc2ccc3c(c2)CCC3)c(=O)[nH]1 was tested, and the “Percent Effect” value was -6.999%. With OCCOCCN1CCCC1c1cccc(Cl)c1 (stereo not drawn) the “Percent Effect” value was -3.053%. In the case of CC(=O)N1N=C(COc2ccc(C)cc2)OC1c1ccc(N(C)C)cc1 (stereo not drawn), the “Percent Effect” value is reported as 128.5%. With Cc1cccc(OCCC(=O)NCC(C)(C)C(N)=O)c1 the “Percent Effect” value was -9.486%. O=C(O)C(F)(F)F.O=C1CC[C@]2(CC[C@@H](NC3CCOCC3)CC2)N1Cc1ccccc1 was tested, and the “Percent Effect” value was -21.38%. With CN(C)S(=O)(=O)N(Cc1cscn1)c1ccccc1 the “Percent Effect” value was 6.938%. In the case of O=C(NCCN1CCC(c2cccs2)CC1)c1ccccc1C(F)(F)F, the “Percent Effect” value is reported as 6.812%. In the case of CC1CN(c2ncccc2C(=O)N[C@@H]2CCCc3ccccc32)CCN1 (stereo partly drawn), the “Percent Effect” value is reported as 127.7%. With COc1cc2[nH]c(=O)c(CN3CCC[C@H]3CO)cc2c(OC)c1OC the “Percent Effect” value was 3.209%. COc1ncc(C(=O)NCc2ccc(Br)cc2)cn1 was tested, and the “Percent Effect” value was 4.726%. With Cc1nccc(-c2ccccc2)c1C(=O)N1CCC2(CC(=O)NC2=O)C1 (stereo not drawn) the “Percent Effect” value was -6.27%. CCOc1ccc(-c2ccnc(C3CC3)n2)cc1C(=O)O was tested, and the “Percent Effect” value was 5.09%. Cc1nc(CN2CCN(C(=O)c3sccc3C)CC2)cs1 was tested, and the “Percent Effect” value was 154.8%. For CC(C)(C(=O)NCCC(=O)O)c1cccc(Br)c1, the “Percent Effect” value was -20.92%. CN(C)c1ccc(C(=O)N2CCCC(n3cncn3)C2)nn1 (stereo not drawn) was tested, and the “Percent Effect” value was 102.9%. For CN(C)C(=O)N1CC[C@@H](c2ccc3ccccc3c2)[C@H](O)C1, the “Percent Effect” value was 2.148%. In the case of COCCNC(=O)NCCn1nc(C(F)(F)F)n(C)c1=O, the “Percent Effect” value is reported as 0.0676%. With NC(=O)c1cc(NC(=O)N2CCCCCC2)ccc1F the “Percent Effect” value was -15.41%. CNC(=O)NC(=O)CN1CCC(c2c[nH]c3ccc(OC)cc23)CC1 was tested, and the “Percent Effect” value was -6.098%. In the case of O=C(CN1C(=O)CCNC1=O)N1CCOC(c2ccc(F)cc2)C1 (stereo not drawn), the “Percent Effect” value is reported as 13.31%. With COc1cccc(C(=O)N2C[C@@H](C(=O)O)[C@H](c3ccccc3C)C2)c1 the “Percent Effect” value was -3.21%.
